NS1 inh: qHTS Assay for Inhibitors of Influenza NS1 Protein Function; Potency, µM (highest dose often 46.1 µM), for the others: at the highest dose activity, positive = more growth; 270,000 tested, 0.4% active; AID 2326, 2010; calls by dose curve; also: potency is read from the fitted curve at half-maximal effect; actives are rising curves; nearly all actives have a fitted effect of over 50% in size
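Read-out: OD600 growth recovery of NS1-expressing budding yeast. Cells grown overnight at 30C in -URA glucose medium, washed, resuspended and diluted 1:100 in 2% galactose assay medium, pH 6.0. Same strain lacking NS1 served as positive control.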
Pf growth 48h: Primary qHTS for delayed death inhibitors of the malarial parasite plastid, 48 hour incubation | P. falciparum luciferase growth in erythrocytes, 48 h | Potency, µM (top dose mostly 28.7 µM), without a hit: at the highest dose activity change, negative = inhibition, most hits filed as inhibitors | 310,000 tested, 5.9% active | AID 504832, 2011; also: potency is read from the fitted curve at half-maximal effect; % is scaled to controls: 0 for no effect and ±100 for the full control effect
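Luciferase-expressing P. falciparum in infected erythrocytes (2% hematocrit, 0.1% parasitemia final) in RPMI 1640/0.5% Albumax were exposed to compound for 48 hours at 37 C, 5% CO2; growth read as luminescence.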
Shiga toxin inh: A qHTS for Small Molecule Inhibitors of Shiga Toxin; Vero cells, Shiga toxin protein synthesis inhibition reporter; inhibition, % at 38.7 µM; 290,000 tested, 9.2% active; in the data active = inhibition mostly above about 28%, no sharp cut-off; inactive = mostly below about 43%; also: 0% is about no effect
CHX counter: Cycloheximide Counterscreen for Small Molecule Inhibitors of Shiga Toxin; cell reporter, cycloheximide protein synthesis inhibition counterscreen; max response, %; 300,000 tested, 12% active; in the data active = max response mostly above about 13%, no sharp cut-off; inactive = mostly below about 14%; also: read at 38.3 µM for the half of the compounds with a filed dose; 0% is about no effect
Pf growth 96h: Primary qHTS for delayed death inhibitors of the malarial parasite plastid, 96 hour incubation; P. falciparum luciferase reporter growth, 96 h; Potency, µM (titrated, usually from 28.7 µM), without a hit: top-dose activity change, negative = inhibition, most hits filed as inhibitors; 320,000 tested, 6.9% active; also: potency is read from the fitted curve at half-maximal effect; % is scaled to controls: 0 for no effect and ±100 for the full control effect
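Two-generation exposure (96 h) targets delayed-death phenotype. Reporter parasites carrying integrated firefly luciferase, in red cells at 2% hematocrit and 0.05% parasitemia final, kept at 37 C, 5% CO2; luminescence loss indicates inhibition.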
An asterisk follows results filed as active; ? = inconclusive; · = no result given. The list is not random: actives were taken first. Their share in the collection is about 21%. Unless noted, calls follow the shape of the dose curve; as a rule, active = well fitted inhibition curve with a large enough effect; inconclusive = small, poorly fitted or top-dose-only effect, or another doubt; inactive = no such curve, though single readings can be large or run the other way.

SMILES | NS1 inh | Pf growth 48h | Shiga toxin inh | CHX counter | Pf growth 96h
Cc1ccc(C2=NNC(C(O)C(O)C(O)C(C)O)S2)cc1 (stereo not drawn) | 5% | · | 107* | 32* | 91%
O=C(CSc1nnc(COc2ccc(Cl)cc2)o1)N1CCCCC1 | -1% | 0% | 3 | -4 | 36%
C=CCNc1nc(NCC)nc(N2CCOCC2)n1 | -1% | 7% | -19 | 3 | ?
COc1nc(-c2ccccc2)ccc1-c1noc(-c2cccs2)n1 | 7% | · | · | · | ·
S=C(c1ccc(-c2ccccc2Cl)o1)N1CCOCC1 | -92% | 129% | 93* | 24* | ·
COc1ccc(CNC(=O)Nc2ccccc2)cc1 | -8% | 85% | 65* | 45* | 247%
O=C(/C=C/c1cccs1)NCc1ccc2c(c1)OCO2 | 4% | 10% | 34* | 37* | -12%
CCC(C)(C)NC(=O)CN(C(=O)CCC(=O)Nc1nccs1)c1cccc(C)c1C | 18% | 13µM* | -6 | -1 | 1%
Fc1ccc(-c2nc3n(n2)Cc2ccccc2-3)cc1 | -10% | 42% | 66* | 42* | ·
O=C(NNC(=O)C1[C@H]2CCCC[C@@H]12)Nc1cccc2ccccc12 (stereo partly drawn) | -1% | 44% | 5 | 9 | 48%
Cc1cc(C)[n+](C2C3CC4CC(C3)CC2C4)o1 (stereo not drawn) | 19% | ? | 10 | 4 | 1.9µM*
COC(=O)C1=CN(c2ccc(OC)cc2)C=C(C(=O)OC)C1c1ccc(C)c([N+](=O)[O-])c1 | ? | 13µM* | -5 | 1 | 20%
CCOC(=O)C1=C(COC(=O)Cc2ccc(Br)cc2)NC(=O)NC1C (stereo not drawn) | -11% | 7% | -6 | 2 | 10%
COc1cccc(/C=N/NC(=O)CSc2nnc(C)n2-c2ccccc2)c1O | -1% | 45% | 14 | -1 | 33%
Cc1ccc(C)c(S(=O)(=O)N2CCN(C(=O)CCNS(=O)(=O)c3ccccc3)CC2)c1 | -4% | 7% | -3 | -2 | ?
COc1ccc(/C=C2/CCCC(C(=O)C(F)(F)F)=C2O)cc1OC | 1% | 18% | 25 | 12 | 47%
COc1ccc(Cl)cc1C(=O)NC(C)C | · | -3% | 6 | -3 | 45%
O=C(CSc1nnc(-c2ccccc2)c(-c2ccccc2)n1)Nc1ccc(Br)cn1 | -3% | ? | 24 | 0 | ?
CCC1(c2ccccc2)NC(=O)N(CC(=O)Nc2ccccc2C(=O)NC2CC2)C1=O (stereo not drawn) | · | ? | · | · | 0%
COc1ccc(-c2ccc(S(=O)(=O)n3nc(OC(=O)c4cccs4)cc3N)cc2)cc1 | 5% | 8% | -16 | 2 | 29%
CCN(C(=O)c1cnc(NC(C)C)cc1C(F)(F)F)c1ccc(Cl)cc1 | 6% | ? | -8 | -1 | 12µM*
COc1cccc(CNC(=O)CSc2ccc(-c3cccs3)nn2)c1 | · | 0% | 2 | 16 | ?
COC(=O)c1cc(-c2ccc(Br)cc2)c2c(=O)n(C)c(=O)n(C)c2n1 | -6% | -11% | -5 | -4 | 5.9µM*
Cc1ccc(C(=O)OCC(=O)Nc2ccc3c(c2)OCO3)o1 | 1% | 102% | 24 | 21 | 82%
Cc1cc(C)nc(/N=C2/NC(=O)CS2)n1 | -5% | 20% | -6 | 2 | ?
SMILES | NS1 inh | Pf growth 48h | Shiga toxin inh | CHX counter | Pf growth 96h
CCOc1ccc2nc(N3CCC(C(=O)NCCCN4CCOCC4)CC3)sc2c1 | 3% | 52% | 56* | 37* | 8%
O=C(Nc1ccc(N2CCCCC2)cc1)c1cc([N+](=O)[O-])cc([N+](=O)[O-])c1 | · | 26% | 22 | -1 | 10%
Cc1cccc(COc2ncnc3nc[nH]c23)c1 | 1% | 9% | 35* | 15 | -20%
C=CCN(C(=O)C1CSC2(C)CCC(=O)N12)c1nc(-c2ccccc2)cs1 (stereo not drawn) | · | 12µM* | · | · | ?
Cc1cc(NC(=O)CSc2nnc(CNC(=O)c3cccc(C(F)(F)F)c3)o2)no1 | 7% | 30% | -14 | 1 | 0%
Cc1ccc(NC(=S)N=Nc2c(O)n(C)c3ccc(S(=O)(=O)N4CCOCC4)cc23)cc1 | ? | 2.6µM* | -3 | -5 | ?
COc1ccc2[nH]c(=O)c(CN(Cc3nnnn3Cc3ccco3)C3CCCCC3)cc2c1 | ? | ? | -1 | 7 | 5.2µM*
CC1CCN(C(=O)CSc2nc(N)c3c4c(sc3n2)CN(C)CC4)CC1 | 12% | 2.3µM* | -2 | -6 | 0.83µM*
C=C(C)COc1ccc(-c2nc(N)ncc2-c2ccc(Br)cc2)c(O)c1 | 11% | 8.3µM* | 3 | 0 | ?
CCOC(=O)Cc1csc(NC(=O)C(C)c2ccc([N+](=O)[O-])cc2)n1 (stereo not drawn) | · | 9.3µM* | 12 | -1 | 23%
CC(C)C(=O)Nc1ccc2c(c1)nc1n2CCSC1 | 17% | 70% | 40* | 19 | ·
O=C(CSc1nc2ccccc2o1)c1cc2ccccc2oc1=O | -7% | 33% | 89* | 25* | ?
CCc1nnc(NS(=O)(=O)c2ccc(NC(=O)/C=C/c3ccc(OC)cc3OC)cc2)s1 | ? | 6% | 21 | -5 | ?
O=C(Nc1cccc(C(F)(F)F)c1)C1(c2ccccc2)CC1 | -5% | 16% | -7 | -2 | 21%
COc1ccc(C(=O)O)cc1Nc1cc(C)nc2ncnn12 | -5% | · | -2 | -6 | ?
Cc1csc(NC(=O)c2cccc(S(=O)(=O)N3CCN(C)CC3)c2)n1 | · | -5% | 21 | 5 | 4%
Cc1cc(Br)ccc1OCC(=O)NNC(=O)C(=O)Nc1ccccc1 | -4% | 42% | 50* | 13 | 74%
Cc1ccc(S(=O)(=O)N2CCCCC2)cc1NC(=O)COc1ccccc1F | · | -28% | -12 | 0 | -23%
CN(C)C(=O)c1c(NC(=O)c2ccco2)sc2c1CCCCC2 | -1% | 8% | 29 | 16* | -18%
CCCOc1ccc(C(=O)NCC(c2ccco2)N(C)C)cc1 (stereo not drawn) | -5% | 3% | 21 | 16* | ?
CCN(Cc1ccncc1)C(=O)C1CCC(=O)N(Cc2ccc(Cl)cc2)C1 (stereo not drawn) | 2% | -10% | -20 | -3 | ?
O=C(NC1=NCCS1)c1ccc(Cl)c(Cl)c1 | 2% | 182% | 68* | 48* | 0%
Cc1cn(C2CC3OCC(NC(=O)C(NC(=O)OC(C)(C)C)C(C)OCc4ccccc4)C3O2)c(=O)[nH]c1=O (stereo not drawn) | · | · | -3 | -2 | ·

Assay outcomes deposited in PubChem by National Center for Advancing Translational Sciences (NCATS).
